The list is not random: actives were taken first. Their share in the collection is about 27%.
CYP2C9 activ = increases human cytochrome P450 2C9 activity; P11712; recombinant CYP2C9, luciferin-H conversion, luminescence; stronger effect = higher value; factor 1 = untreated enzyme, 0 = blocked; activation factor at 5 µM; hit rate 1.4% among 96,000; AID 1024;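 active means activation factor of 2 or more for CYP2C9 at a 5 µM dose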;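 further: 0 = sulfaphenazole-blocked wells and 1 = vehicle-only wells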
sEH act = activators of human soluble epoxide hydrolase. P34913. hit rate 0.04% among 91,000. AID 717. purified human sEH enzymatic activity, activator screen. activation, % at 2 µM; in the data active means activation above about 37%
Target sequence (P34913 whole entry, looked up): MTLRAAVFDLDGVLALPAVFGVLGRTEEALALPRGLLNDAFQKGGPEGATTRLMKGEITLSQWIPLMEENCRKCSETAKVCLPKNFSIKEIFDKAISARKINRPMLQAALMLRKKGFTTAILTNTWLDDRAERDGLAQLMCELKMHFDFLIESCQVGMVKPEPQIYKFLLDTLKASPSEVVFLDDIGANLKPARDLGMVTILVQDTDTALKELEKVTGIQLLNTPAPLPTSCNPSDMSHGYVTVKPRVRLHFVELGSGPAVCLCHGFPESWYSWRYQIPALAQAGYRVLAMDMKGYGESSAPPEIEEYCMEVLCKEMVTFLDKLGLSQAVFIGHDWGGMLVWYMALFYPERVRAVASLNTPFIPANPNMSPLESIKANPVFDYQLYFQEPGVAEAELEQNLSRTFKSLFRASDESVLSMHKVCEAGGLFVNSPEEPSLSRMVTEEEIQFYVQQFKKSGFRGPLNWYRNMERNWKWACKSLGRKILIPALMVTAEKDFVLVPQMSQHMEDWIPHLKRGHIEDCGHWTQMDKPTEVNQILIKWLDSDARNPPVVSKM
CYP2C9 inhib = human CYP2C9 inhibition; CYP2C9 Supersomes, luciferin-H conversion, luminescence; hit rate 20% among 96,000; P11712; inhibition, % at 5 µM;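 active means blocking of liver enzyme CYP2C9 beyond about 50% at 5 µM, limit read from the data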
CYP2C19 act = cytochrome P450 2C19 (human) activation; P33261; recombinant CYP2C19, luciferin-H EGE luminescence; stronger effect = higher value; 0 = fully inhibited enzyme, 1 = untreated enzyme; activation factor at 5 µM; 96,000 tested, under 10 active;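 active means activation factor of at least 2 at 5 µM in the primary screen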;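 further: 0 = wells with 2.5 mM tranylcypromine and 1 = vehicle-only wells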
CYP2C19 inhib = blocks human cytochrome P450 2C19. CYP2C19 Supersomes, luciferin-H EGE luminescence, 30 min. hit rate 21% among 96,000. P33261. inhibition, % at 5 µM;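 active means CYP2C19 inhibition above a set limit at 5 µM in the primary screen, cut at about 50% in these data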;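 further: plate controls were negative control wells for no effect and 2.5 mM tranylcypromine positive control for full effect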
sEH inhibitor = inhibitors of human soluble epoxide hydrolase; P34913; recombinant human sEH enzymatic activity assay; inhibition, % at 2 µM; hit rate 0.34% among 91,000; AID 707; in the data active means inhibition above about 80%
* = called active by the depositor; . = not tested or not shown.

SMILES	CYP2C9 activ	sEH act	CYP2C9 inhib	CYP2C19 act	CYP2C19 inhib	sEH inhibitor
Cc1cccc(C)c1OCC(O)Cn1ccnc1C (configuration not stated)	0.8	-0.9	22.6	0.5	53.1*	5.0
CC(/C=N/NC(=O)Cc1cc(=O)[nH][nH]1)=C\c1ccccc1	1	-7.0	2.1	1	4.2	7.8
COc1cc(-c2nnc(COC(=O)c3c4c(nc5ccccc35)CCCC4)o2)cc(OC)c1OC	0.2	-10.6	79.2*	0.3	68.0*	11.0
CCOC(=O)CSC1=Nc2ccccc2C2=NC(CC(=O)NCc3ccc4c(c3)OCO4)C(=O)N12 (configuration not stated)	0.7	-11.3	33.0	1	0.7	11.1
c1ccc(Cn2nnnc2C(c2cccnc2)N2CCN(C3CCCCC3)CC2)cc1 (configuration not stated)	1.1	-6.2	-14.7	1.1	-12.0	7.2
O=C(c1ccc(N2CCCC2=O)cc1)N1CCN(c2ccccc2)CC1	0.6	2.2	40.3	0.8	19.8	-0.9
Cc1cccc(C)c1Nc1nnc(SCC(=O)NCc2ccco2)s1	0.8	6.4	19.5	0.3	69.5*	-2.9
Cc1ccc(C2NC(=O)NC3=C2CCc2ccccc23)cc1 (configuration not stated)	0.7	18.0	32.7	0.1	94.9*	-21.4
Nc1ccc2nc(CN3CCOCC3)[nH]c2c1	0.9	15.8	9.4	1	2.1	-17.8
COc1ccc(N2C(=O)CSC23C(=O)N2c4c(cccc43)C(C)=CC2(C)C)cc1 (configuration not stated)	0.2	-6.1	79.8*	0	97.8*	6.8
NC(=O)CNC1CC(=O)N(CCc2ccccc2)C1=O (configuration not stated)	0.9	9.1	6.7	0.9	13.5	-6.1
CCc1nc2ccccc2c(C(=O)OCC(=O)NCCCN2CCCC2=O)c1C	1.3	-8.2	-28.0	0.8	20.9	8.8
CCCCn1nnnc1SCC(=O)Nc1ccc(N(C)C)cc1	0.8	-5.7	21.3	0.5	52.8*	7.5
N/C(=N\c1nc2c(c(=O)[nH]1)CCC2)Nc1ccccc1C(F)(F)F	.	1.2	.	.	.	0.6
CC1CC(C)CN(C(=O)Cn2c(=O)n(CCCCC(=O)NC3CCCC3)c(=O)c3ccccc32)C1 (configuration not stated)	0.3	.	73.5*	0.7	32.7	.
CCCCC(=O)Nc1cc(NC(=O)CC)ccc1Cl	0.9	3.7	6.5	0.9	7.4	-5.1
CCc1cccc2c(SC(C)C(=O)NCC3CCCO3)nc(-c3ccccc3)nc12 (configuration not stated)	0.4	17.1	60.8*	0.6	35.7	-15.9
CC1(C)OC(=O)C(=CNCC(=O)NCC(=O)O)C(=O)O1	0.8	0.6	18.2	0.8	18.7	2.7
O=C(c1ccc(S(=O)(=O)N2CCC(c3nc4ccccc4[nH]3)CC2)cc1)N1CCOCC1	0.6	.	35.4	0.5	47.3	.
CC1CC(N(C(=O)c2ccco2)c2ccccc2)c2ccccc2N1 (configuration not stated)	0	-2.2	96.0*	0.2	84.5*	2.9
O=C(NCCCn1ccnc1)c1ccc(Cl)c(S(=O)(=O)N2CCOCC2)c1	0	-13.2	96.8*	0.6	36.4	16.6
Cc1ccc(Nc2nc(C(=O)NCc3ccco3)cs2)cc1	0.1	-5.3	91.0*	0.1	86.2*	6.8
CCc1cc(-c2[nH]ncc2-c2ccc3c(c2)OCO3)c(O)cc1O	0	.	98.6*	0	99.6*	.
CCN1c2ccccc2-c2nc3ccccc3n2C1c1ccncc1 (configuration not stated)	0	18.1	99.9*	0	97.7*	-19.6
CCOC(=O)CSc1nc2c(c(=O)[nH]c(=O)n2C)n1CCc1ccccc1	0.9	2.8	6.9	0.8	16.1	-2.7
SMILES	CYP2C9 activ	sEH act	CYP2C9 inhib	CYP2C19 act	CYP2C19 inhib	sEH inhibitor
CN(c1ccccc1C(=O)Nc1cccc(Cl)c1Cl)S(C)(=O)=O	0.7	3.0	28.3	0.4	64.8*	-4.0
Fc1cccc(Oc2nc3ccccc3n3cccc23)c1	1.1	10.4	-9.5	1	4.7	-12.7
CCOC(=O)c1sc(/N=C/c2c(C)[nH]n(-c3ccccc3)c2=O)c(C#N)c1C	0.7	6.8	28.4	1.1	-9.7	-6.0
Cc1ccc2c(=O)c(C(=O)NCc3cccs3)c[nH]c2c1	.	-6.2	.	.	.	9.7
CCCNC(=S)Nc1ccc(Br)cc1	0.7	3.6	30.4	0.6	43.7	-4.4
Cc1ccc2c(c1)c(C)c(C)n2CC(O)Cn1nnc2ccccc21 (configuration not stated)	0.4	-1.6	63.5*	0.6	40.3	2.8
O=C1C(Cl)=C(N2CCCCCC2)C(=O)N1c1ccccc1	0.8	-2.0	18.0	0.7	29.0	0.7
Cc1cc2ccccc2c(=O)n1CC(=O)NCc1ccco1	2.6*	0.3	-156.4	0.5	53.6*	2.8
Cc1ccc(S(=O)(=O)N2CCN(C(=O)CSc3nnc(-c4ccco4)o3)CC2)cc1	0.3	-7.2	73.3*	0.2	76.2*	5.9
CCOC(=O)Oc1ccc2oc(C)c(C(=O)OCCOC)c2c1	1	-7.3	-0.8	0.8	15.4	7.5
CCSc1nc(N)nc(-c2cccs2)c1C#N	0.3	.	71.8*	0.6	37.1	.
c1ccc(-c2nnc(OCCN3CCOCC3)c3ccccc23)cc1	1.1	-7.7	-9.2	0.6	37.8	9.1
CN1C(=O)C(O)(CC(=O)c2ccncc2)c2ccccc21 (configuration not stated)	0.9	-0.7	8.9	0.9	13.5	3.6
Cc1cc(OCC(=O)Nc2ccncc2)c(C)cc1Br	0	-3.7	99.7*	0	100.0*	2.5
CCOC(=O)C1C(=O)C=C(c2ccc([N+](=O)[O-])cc2)CC1c1ccccc1 (configuration not stated)	0.3	-3.1	74.7*	0.2	76.3*	0.2
COc1cc(C(=O)Nc2cnc(NC(=O)C(C)C)cc2C)cc(OC)c1OC	.	-7.3	.	.	.	8.4
Cc1ccc(NS(=O)(=O)c2cccc(C(=O)O)c2)c(C)c1	0.9	-13.8	11.0	1	-0.4	13.4
Cc1ccc(-c2cc(-c3ccccc3)c(C#N)c(N)n2)o1	0.9	16.5	7.3	0.7	32.6	-19.3
Cc1ccnc(SCCn2c(N3CC(C)CC(C)C3)nc3c2c(=O)n(C)c(=O)n3C)n1 (configuration not stated)	0.6	.	41.2	0.8	19.1	.
COC(=O)C(NNc1ccccc1)(NC(=O)c1cccc(F)c1)C(F)(F)F (configuration not stated)	0.2	-5.0	84.0*	0.2	83.1*	6.7
COc1cccc(N(CC(=O)NCCSc2ccccc2)S(C)(=O)=O)c1	0.4	-2.3	56.0*	0.1	93.4*	0.5
O=C(CSc1nnc(COc2cccc3ccccc23)o1)N1CCN(C(=O)c2ccco2)CC1	.	6.2	.	.	.	-6.2
O=C(COc1ccc(Cl)cc1)Nc1ccccc1C(=O)NCc1ccco1	0.8	-11.9	21.3	0.9	9.2	14.3
CCOC(=O)c1ccc(Nc2nc(C)cc(C)c2C#N)cc1	1.1	-3.7	-13.0	1	-3.8	5.0
COc1ccc(S(=O)(=O)N(C)CC(=O)N2CCN(Cc3ccccc3)CC2)cc1C	2.4*	4.8	-137.0	0.7	32.3	-6.8

Screening data: PubChem BioAssay, several laboratories
